Among the data in PubChem BioAssay (NCI) are growth values, retold here.

What all share (test): NCI-60 one-dose screen, 48 h (100 = growth as untreated, 0 = no growth, -100 = all killed)
Holding throughout (settings): 10 µM unless noted

For assay [1], the system named is T-47D breast.
The subject of assay [2] is BT-549 breast.
For assay [3], the system named is MDA-MB-435 melanoma.
In assay [4] the test system is SW-620 colon.
For assay [5], the system named is MCF7 breast.
Assay [6] relates to HCT-116 colon.
Assay [7] deals with HCC-2998 colon.
Assay [8] concerns KM12 colon.

About 83,000 compounds went through this panel and 20% of them were active in at least one assay; those are over-represented in the sample as a whole.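 Single-concentration screen, 48 h exposure, 96-well plates. Endpoint: percent growth. Below 10 = active.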 Unmarked numbers belong to inactive results. The source made the active and inactive calls.

Take `COc1cc(NC(C)CCCN)c2ncccc2c1Oc1ccc(Cl)cc1` (stereo unspecified): the growth in assay [1] is 76.8%; in assay [2] it was 86.2%; in assay [3], 90.7%; in assay [4], 73.5%; in assay [5] it was 71.3%; in assay [6], 58.3%. The growth is 49.8% in assay [7] and 69.2% in assay [8].
Consider `ClCc1cccc(CSc2ncnc3c2ncn3Cc2cccc(CCl)c2)c1`, for which the growth in assay [1] was -64.7% (active); in assay [2], -69.6% (active); in assay [3] it was 9.56% (active); in assay [4], -45.6% (active); in assay [5], 13.3%; in assay [6], -79.6% (active). Also, the values for the growth in assay [7] and in assay [8] were -71.7% (active) and 57.9%, respectively.
As to `C/C(CC(=O)NNc1ccc([N+](=O)[O-])cc1)=N\Nc1ccc([N+](=O)[O-])cc1`, the growth was 50% in assay [1]; 99.6% in assay [2]; 35.4% in assay [3]; 48.6% in assay [4]; 83.8% in assay [5]; 47.3% in assay [6]. Also, the results for the growth in assay [7] and in assay [8] were 74.5% and 25.4%, respectively.
On to `COc1ccc(-c2n[nH]nc2-c2cc(OC)c3c(c2)OCO3)cc1`, for which the growth in assay [1] is 53.7%; in assay [2] it was 15.6%; in assay [3], -74.7% (active); in assay [4], 22.6%; in assay [5], 15.9%; in assay [6], 5.38% (active). The growth was -3.69% (active) in assay [7] and 2.06% (active) in assay [8].
Turning to `COc1ccc(/C=C/C(=O)c2ccc(NC(=O)CSc3nnc(-c4ccc(OC)cc4)n3-c3ccccc3)cc2)cc1`, the growth in assay [1] was 92.9%; in assay [2] it was 99.7%; in assay [3] it was 98.3%; in assay [4] it was 102%; in assay [5], 77.1%; in assay [6], 4.27% (active). In addition, the growth in assay [7] is 104%; in assay [8], 102%.
For the compound `COc1cccc(Cn2c(-c3nonc3NC(C)=O)nc3ccccc32)c1`, the growth was 42.3% in assay [1]; 41.6% in assay [2]; -35% (active) in assay [3]; 28.7% in assay [4]; 47.4% in assay [5]; 42.7% in assay [6]. Also, the growth in assay [7] is 49.3%; in assay [8], 30.4%.
Take `CCCc1n(Cc2ccc3ccccc3n2)cc[n+]1Cc1ccc2ccccc2c1`: the growth in assay [1] was -2.95% (active); in assay [2] it was -3.95% (active); in assay [3], -6.36% (active); in assay [4], 15%; in assay [5] it was 2.91% (active); in assay [6], 1.31% (active). The figures for the growth in assay [7] and in assay [8] were 12.5% and -4.46% (active), respectively.
On to `COc1ccc2[nH]c(O)c(/C=c3/ccc4c(c3)N=C(c3ccc(C(F)(F)F)cc3)N=4)c2c1`, for which the growth was 57.4% in assay [1]; 81.2% in assay [2]; 76.5% in assay [3]; 86.4% in assay [4]; 45.1% in assay [5]; 56% in assay [6]. Besides, the growth is 97.7% in assay [7] and 75.1% in assay [8].
On to `COc1ccc(OC)c(Nc2nc(-c3c(C)nc4sccn34)cs2)c1`, for which the growth in assay [1] is 26.3%; in assay [2] it was 84.8%; in assay [3], 66.1%; in assay [4], 84.2%; in assay [5] it was 39.1%; in assay [6] it was 84.6%. For the same compound, the growth in assay [7] was 91.3%; in assay [8], 69.2%.
As to `CC1=NN(c2cccc(S(N)(=O)=O)c2)C(=O)C1`, the growth was 84.2% in assay [1]; 109% in assay [2]; 94.6% in assay [3]; 94.8% in assay [4]; 90.4% in assay [5]; 104% in assay [6]. Also, the growth in assay [7] is 96.1%; in assay [8], 107%.
Take `OC(c1cc(-c2ccc(C(F)(F)F)cc2)nc(-c2ccc(C(F)(F)F)cc2)c1)C1CCCCN1` (stereo unspecified): the growth is -67.9% (active) in assay [1]; -79% (active) in assay [2]; -58.3% (active) in assay [3]; -70.5% (active) in assay [4]; -80.8% (active) in assay [5]; -77.3% (active) in assay [6]. Moreover, the growth in assay [7] is -70.8% (active); in assay [8], -87.7% (active).
Take `CCCCc1n(Cc2ccc3ccccc3n2)cc[n+]1Cc1ccc2ccccc2n1`: the growth in assay [1] is 6.69% (active); in assay [2], 2.91% (active); in assay [3], 7.37% (active); in assay [4], 22.1%; in assay [5], 7.29% (active); in assay [6] it was 9.88% (active). The growth is 18.5% in assay [7] and 5.78% (active) in assay [8].
Consider `CCN(C(=O)Nc1cccc2ccccc12)c1ccccc1`, for which the growth was 88.1% in assay [1]; 108% in assay [2]; 105% in assay [3]; 107% in assay [4]; 97.8% in assay [5]; 106% in assay [6]. In addition, the growth is 103% in assay [7] and 108% in assay [8].
As to `COc1cc2c(cc1I)-c1c(cc(OC)c(OC)c1OC)CC[C@@H]2NC(C)=O`, the growth in assay [1] was 55.3%; in assay [2], 47.7%; in assay [3], -8.3% (active); in assay [4], 10.3%; in assay [5], 11.3%; in assay [6] it was 6.59% (active). For the same compound, the growth is 0.415% (active) in assay [7] and 7.62% (active) in assay [8].
As for `Cc1nc2ccc(Nc3nc(N4CCOCC4)nc(N4CCN(C)CC4)n3)cc2n1Cc1ccccc1`, the growth in assay [1] was 91.9%; in assay [2], 66.1%; in assay [3], 91%; in assay [4], 96.9%; in assay [5], 82.6%; in assay [6] it was 71.3%. Further, the figures for the growth in assay [7] and in assay [8] were 96.3% and 93.2%, respectively.
As to `COc1cc(OC)cc(-c2n/c(=C\c3c(O)[nH]c4ccc(Cl)cc34)cc3c2=Nc2ccccc2-3)c1`, the growth in assay [1] is 84.9%; in assay [2], 97.2%; in assay [3], 99.3%; in assay [4], -1.36% (active); in assay [5] it was 24.3%; in assay [6] it was 2.45% (active). In addition, the growth in assay [7] was 103%; in assay [8] it was 22.8%.
Turning to `Cc1n(Cc2ccc3ccccc3n2)cc[n+]1Cc1ccc2ccccc2n1`, the growth in assay [1] was 27.2%; in assay [2], 72.8%; in assay [3], 63%; in assay [4], 90.4%; in assay [5], 61.5%; in assay [6] it was 83.3%. Moreover, the values for the growth in assay [7] and in assay [8] were 62.8% and 50.6%, respectively.
Consider `C=CCn1c(SCC(=O)Nc2ccc(/C(C)=N\O)cc2)nnc1-c1cc(-c2ccccc2)nc2ccccc12`, for which the growth in assay [1] was 15.2%; in assay [2], 54%; in assay [3], 56.1%; in assay [4], 51.9%; in assay [5], 21%; in assay [6], 44%. The growth in assay [7] is 62.1%; in assay [8] it was 44.8%.
As for `Clc1ccc(Nc2ncnc3c2sc2ncccc23)cc1`, the growth in assay [1] was 33.5%; in assay [2], 49.1%; in assay [3], 36.2%; in assay [4], 46.6%; in assay [5], 19.5%; in assay [6], 28%. For the same compound, the growth was 61.9% in assay [7] and 56.2% in assay [8].
On to `CCOC(=O)c1c(NC(=O)c2ccccc2)sc2c(O)c(CN(CC)CC)ccc12`, for which the growth in assay [1] was 44.9%; in assay [2] it was 0.881% (active); in assay [3], -55.4% (active); in assay [4] it was 19.6%; in assay [5], 8.33% (active); in assay [6], 7.59% (active). Also, the growth in assay [7] was 11.6%; in assay [8], 2.35% (active).
For the compound `CC[C@H](Nc1nc(C)nc(N)c1C#N)c1nc2cccc(NCc3ccc(C(=O)NO)cc3)c2c(=O)n1-c1ccccc1`, the growth in assay [1] was 0.805% (active); in assay [2], 36.6%; in assay [3], 16.8%; in assay [4], -31.5% (active); in assay [5], 5.42% (active); in assay [6], 3.59% (active). For the same compound, the growth in assay [7] is 7.75% (active); in assay [8], 13.3%.
Regarding `CC(C)[C@H](CN)NC[C@H](C)NS(=O)(=O)c1ccc(C(C)(C)C)cc1`, the growth in assay [1] is 80.5%; in assay [2], 81.2%; in assay [3], 99.7%; in assay [4] it was 94.2%; in assay [5], 90.2%; in assay [6], 86.2%. For the same compound, the growth in assay [7] was 105%; in assay [8], 101%.
Take `COc1cc(NCCCCC(C)N)c2nccc(C)c2c1` (stereo unspecified): the growth in assay [1] was 48.1%; in assay [2], 94.5%; in assay [3], 106%; in assay [4] it was 93.3%; in assay [5], 4.24% (active); in assay [6], 99.2%. Besides, the growth is 63.9% in assay [7] and 94.7% in assay [8].
Take `CN1CCN(Cc2ccc(NC(=O)c3cncc(C#Cc4cnc5cccnn45)c3)cc2C(F)(F)F)CC1`: the growth in assay [1] is 30.7%; in assay [2], 6.96% (active); in assay [3], 1.81% (active); in assay [4], -3.38% (active); in assay [5], 3.61% (active); in assay [6], 3.88% (active). Moreover, the results for the growth in assay [7] and in assay [8] were 9.55% (active) and -12.3% (active), respectively.
`CCN(C)CCCOc1ccc(/C(=C(\C)Cc2cccc(OC)c2)c2ccc(OC(C)=O)cc2)cc1`: the growth in assay [1] is 75.6%; in assay [2] it was 92.3%; in assay [3], 97.1%; in assay [4] it was 106%; in assay [5], 51.4%; in assay [6], 99.7%. For the same compound, the figures for the growth in assay [7] and in assay [8] were 101% and 106%, respectively.
Consider `O=Cc1ccc2nc(C(Cl)(Cl)Cl)ccc2c1`, for which the growth in assay [1] was 97.6%; in assay [2] it was 95.9%; in assay [3] it was 99.6%; in assay [4], 98.3%; in assay [5], 82.5%; in assay [6] it was 96.7%. For the same compound, the growth is 109% in assay [7] and 100% in assay [8].
Take `COc1cc(NC(C)CCCN)c2ncccc2c1Sc1ccc(Cl)cc1` (stereo unspecified): the growth in assay [1] is 58.7%; in assay [2], 90.9%; in assay [3] it was 55.7%; in assay [4], -69.1% (active); in assay [5], 26%; in assay [6] it was 23.9%. The growth was 12.3% in assay [7] and 34.4% in assay [8].
